# For some of these results: Results with a measured potency or affinity are listed apart.
# How the values were obtained:
# Parameters in all cases: scale not given: direction of the effect not stated beside the values
# [1] = biological target: Protein translocase subunit SecA (Escherichia coli (strain K12)) (UniProt P10408); assay: Assay to Identify E. coli SecA ATPase Inhibitors; format: functional; details: 30 µM
# [2] = biological target: T1, Ubiquitin-activating enzyme e1, putative (Leishmania donovani (strain BPK282A1)) (UniProt E9BSI1); assay: Leishmania donovani Ubiquitin Activating Enzyme (LdE1); format: functional; details: 30 µM
# T1 sequence (whole entry): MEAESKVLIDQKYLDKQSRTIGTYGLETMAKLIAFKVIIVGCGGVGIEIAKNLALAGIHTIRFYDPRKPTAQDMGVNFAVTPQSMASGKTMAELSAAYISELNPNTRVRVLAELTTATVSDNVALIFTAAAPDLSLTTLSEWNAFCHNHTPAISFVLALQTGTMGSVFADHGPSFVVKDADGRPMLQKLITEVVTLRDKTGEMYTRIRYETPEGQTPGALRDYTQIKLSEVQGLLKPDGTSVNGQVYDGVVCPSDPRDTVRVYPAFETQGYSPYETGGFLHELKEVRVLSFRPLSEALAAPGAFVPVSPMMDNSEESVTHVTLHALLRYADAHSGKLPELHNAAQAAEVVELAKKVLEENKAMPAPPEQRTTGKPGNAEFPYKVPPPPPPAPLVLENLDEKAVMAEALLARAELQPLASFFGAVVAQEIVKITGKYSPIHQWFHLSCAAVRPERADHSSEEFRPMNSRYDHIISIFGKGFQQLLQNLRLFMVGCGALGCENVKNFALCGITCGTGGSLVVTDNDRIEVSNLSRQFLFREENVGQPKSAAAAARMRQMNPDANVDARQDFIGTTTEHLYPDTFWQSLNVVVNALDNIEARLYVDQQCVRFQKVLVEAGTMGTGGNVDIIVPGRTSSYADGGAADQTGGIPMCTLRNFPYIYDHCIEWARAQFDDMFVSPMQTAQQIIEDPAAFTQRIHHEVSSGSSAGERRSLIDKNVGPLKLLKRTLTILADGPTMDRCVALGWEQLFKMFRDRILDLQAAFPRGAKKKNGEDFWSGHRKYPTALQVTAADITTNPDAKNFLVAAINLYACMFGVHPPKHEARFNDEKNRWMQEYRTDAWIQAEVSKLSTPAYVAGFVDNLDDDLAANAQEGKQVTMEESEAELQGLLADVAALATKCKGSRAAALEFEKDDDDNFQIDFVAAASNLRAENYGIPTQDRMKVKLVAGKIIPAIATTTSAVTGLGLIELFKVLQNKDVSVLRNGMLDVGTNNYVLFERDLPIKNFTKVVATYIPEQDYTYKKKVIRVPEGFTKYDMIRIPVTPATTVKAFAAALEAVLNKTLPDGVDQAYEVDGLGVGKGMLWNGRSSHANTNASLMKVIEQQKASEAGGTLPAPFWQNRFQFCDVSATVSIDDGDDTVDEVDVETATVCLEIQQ
# [3] = biological target: AMP-activated protein kinase, AMPK (Homo sapiens) (UniProt P54646+O43741+P54619+Q9UGJ0+Q9Y478+Q13131+Q9UGI9); assay: AMP-dependent Kinase enzyme assay. An in vitro enzyme assay that detects ADP turnover that is directly proportional to AMPK activity. This uses naive AMPK that is activated during the assay with MK-8722; format: functional; details: 30 µM
# [4] = biological target: Sialic acid-binding Ig-like lectin 9 (Homo sapiens) (UniProt Q9Y336); assay: Hs-Siglec9 ALPHAscreen SOP 20170721; details: 10 µM
# Trypanosoma cruzi = assay: Trypanosoma cruzi phosphomannomutase and mannose-1-phosphate guanylyltransferase assay; format: functional; details: 10 µM
# [5] = biological target: T2, Arginase-2, mitochondrial (Homo sapiens) (UniProt P78540); assay: in vitro enzyme assay to detect the production of urea directly proportional to the activity of Arginase II; format: functional; details: 33.3 µM; note: in the data most compounds retested in dose-response had high values
# T2 sequence (whole entry): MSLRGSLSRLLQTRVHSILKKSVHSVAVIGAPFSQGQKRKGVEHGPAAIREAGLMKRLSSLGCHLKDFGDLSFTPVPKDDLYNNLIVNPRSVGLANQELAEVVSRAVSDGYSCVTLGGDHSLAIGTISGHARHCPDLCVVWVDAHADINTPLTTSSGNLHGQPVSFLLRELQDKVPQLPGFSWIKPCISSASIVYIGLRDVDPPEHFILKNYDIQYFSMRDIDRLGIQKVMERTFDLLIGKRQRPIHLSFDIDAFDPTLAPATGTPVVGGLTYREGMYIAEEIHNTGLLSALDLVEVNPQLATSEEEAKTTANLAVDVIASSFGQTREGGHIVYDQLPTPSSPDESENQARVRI
# [6] = biological target: T3, Proteasome subunit beta (Trypanosoma cruzi) (UniProt O96673); assay: Trypanosoma cruzi proteasome chymotrypsin-like activity (TcProtChymo) assay.; note: in the data most compounds retested in dose-response had high values; format: functional; details: 9.37 µM
# T3 sequence (whole entry): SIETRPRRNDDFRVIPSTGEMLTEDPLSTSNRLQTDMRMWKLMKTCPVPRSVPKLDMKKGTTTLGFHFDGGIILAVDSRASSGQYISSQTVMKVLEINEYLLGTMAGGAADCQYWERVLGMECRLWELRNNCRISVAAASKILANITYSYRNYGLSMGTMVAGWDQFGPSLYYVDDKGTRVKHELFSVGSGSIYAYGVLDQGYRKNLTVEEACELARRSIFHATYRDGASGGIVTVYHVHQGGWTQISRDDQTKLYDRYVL
# Homo sapiens = species: Homo sapiens; assay: To identify inhibition of the IFN signalling (Jak-Stat) pathway via expression of an eGFP reporter gene under the control of an IFN-stimulated response element (ISRE) containing MxA promoter.; format: functional; details: 30 µM
# [7] = biological target: T4, Tyrosyl-tRNA synthetase, putative (Trypanosoma cruzi (strain CL Brener)) (UniProt Q4DSP6); assay: Trypanosoma cruzi tyrosyl tRNA synthetase (TcYRS) _High Tyrosine SOP; format: functional; details: 30 µM; note: in the data most compounds retested in dose-response had high values
# T4 sequence (whole entry): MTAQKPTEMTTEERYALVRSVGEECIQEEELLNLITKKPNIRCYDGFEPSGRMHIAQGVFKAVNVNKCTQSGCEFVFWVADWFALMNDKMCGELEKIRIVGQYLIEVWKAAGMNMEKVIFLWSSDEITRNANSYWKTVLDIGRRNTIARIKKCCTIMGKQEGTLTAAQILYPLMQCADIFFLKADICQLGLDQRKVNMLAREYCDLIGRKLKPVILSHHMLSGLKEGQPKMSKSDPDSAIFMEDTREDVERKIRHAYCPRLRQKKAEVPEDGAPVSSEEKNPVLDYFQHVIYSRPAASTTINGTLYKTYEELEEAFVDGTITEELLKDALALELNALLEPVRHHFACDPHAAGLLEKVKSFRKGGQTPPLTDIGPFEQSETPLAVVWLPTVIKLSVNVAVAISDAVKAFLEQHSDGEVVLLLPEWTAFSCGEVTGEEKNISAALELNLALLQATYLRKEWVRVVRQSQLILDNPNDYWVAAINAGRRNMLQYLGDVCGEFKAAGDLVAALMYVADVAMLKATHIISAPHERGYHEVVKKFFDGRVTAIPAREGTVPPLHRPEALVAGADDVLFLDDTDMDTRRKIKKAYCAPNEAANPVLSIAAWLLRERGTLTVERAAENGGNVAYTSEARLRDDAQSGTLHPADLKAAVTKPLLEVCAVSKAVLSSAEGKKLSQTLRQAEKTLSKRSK
# [8] = biological target: T4, Tyrosyl-tRNA synthetase, putative (Trypanosoma cruzi (strain CL Brener)); assay: Trypanosoma cruzi tyrosyl tRNA synthetase (TcYRS) SOP; format: functional; details: 30 µM
# [9] = biological target: Chromo domain-containing protein 1 (Saccharomyces cerevisiae (strain ATCC 204508 / S288c) (Baker's yeast)) (UniProt P32657); assay: ScCHD-1 Enzyme Inhibition Assay; format: functional; details: 30 µM; note: in the data most compounds retested in dose-response had high values
# Chain of Chromo domain-containing protein 1 (Saccharomyces cerevisiae (strain ATCC 204508 / S288c) (Baker's yeast)) (P32657 whole entry, the tested form may be a part): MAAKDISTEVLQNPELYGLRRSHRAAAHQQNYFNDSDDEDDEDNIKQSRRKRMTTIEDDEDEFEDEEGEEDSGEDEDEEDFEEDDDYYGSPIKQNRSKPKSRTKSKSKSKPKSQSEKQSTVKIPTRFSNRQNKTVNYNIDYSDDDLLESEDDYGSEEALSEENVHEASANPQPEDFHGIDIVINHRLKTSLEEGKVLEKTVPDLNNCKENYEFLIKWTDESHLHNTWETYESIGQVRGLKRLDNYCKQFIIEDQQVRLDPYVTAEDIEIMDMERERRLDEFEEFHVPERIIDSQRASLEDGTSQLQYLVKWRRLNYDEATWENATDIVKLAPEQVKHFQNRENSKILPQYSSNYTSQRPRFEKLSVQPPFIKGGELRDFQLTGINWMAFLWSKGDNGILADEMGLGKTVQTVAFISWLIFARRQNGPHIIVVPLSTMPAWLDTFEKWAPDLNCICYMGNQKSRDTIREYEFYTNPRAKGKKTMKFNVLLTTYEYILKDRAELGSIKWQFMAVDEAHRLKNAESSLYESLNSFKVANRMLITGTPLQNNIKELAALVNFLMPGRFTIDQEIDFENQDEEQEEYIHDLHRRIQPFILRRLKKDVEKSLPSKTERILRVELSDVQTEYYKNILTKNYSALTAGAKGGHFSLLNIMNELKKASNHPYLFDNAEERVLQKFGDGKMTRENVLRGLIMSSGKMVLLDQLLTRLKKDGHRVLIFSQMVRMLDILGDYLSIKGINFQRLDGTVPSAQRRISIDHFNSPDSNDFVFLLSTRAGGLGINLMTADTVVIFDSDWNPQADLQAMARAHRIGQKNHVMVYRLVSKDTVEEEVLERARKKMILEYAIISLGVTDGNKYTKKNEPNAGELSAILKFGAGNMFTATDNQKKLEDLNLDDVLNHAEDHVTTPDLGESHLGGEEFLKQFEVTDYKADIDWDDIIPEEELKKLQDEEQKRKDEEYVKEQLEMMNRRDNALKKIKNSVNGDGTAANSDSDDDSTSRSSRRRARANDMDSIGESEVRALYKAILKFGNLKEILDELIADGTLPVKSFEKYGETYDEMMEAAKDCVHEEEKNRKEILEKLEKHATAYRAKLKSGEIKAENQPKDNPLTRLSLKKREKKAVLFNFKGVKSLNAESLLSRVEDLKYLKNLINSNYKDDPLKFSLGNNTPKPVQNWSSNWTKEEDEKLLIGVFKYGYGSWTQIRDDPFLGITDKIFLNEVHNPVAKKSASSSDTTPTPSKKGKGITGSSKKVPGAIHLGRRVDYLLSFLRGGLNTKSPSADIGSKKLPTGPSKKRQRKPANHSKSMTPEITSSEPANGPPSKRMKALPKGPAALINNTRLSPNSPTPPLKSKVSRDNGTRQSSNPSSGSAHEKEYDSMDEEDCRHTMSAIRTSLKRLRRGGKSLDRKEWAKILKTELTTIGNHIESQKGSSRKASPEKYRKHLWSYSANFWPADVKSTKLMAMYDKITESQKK
# Chain of Protein translocase subunit SecA (Escherichia coli (strain K12)) (P10408 whole entry): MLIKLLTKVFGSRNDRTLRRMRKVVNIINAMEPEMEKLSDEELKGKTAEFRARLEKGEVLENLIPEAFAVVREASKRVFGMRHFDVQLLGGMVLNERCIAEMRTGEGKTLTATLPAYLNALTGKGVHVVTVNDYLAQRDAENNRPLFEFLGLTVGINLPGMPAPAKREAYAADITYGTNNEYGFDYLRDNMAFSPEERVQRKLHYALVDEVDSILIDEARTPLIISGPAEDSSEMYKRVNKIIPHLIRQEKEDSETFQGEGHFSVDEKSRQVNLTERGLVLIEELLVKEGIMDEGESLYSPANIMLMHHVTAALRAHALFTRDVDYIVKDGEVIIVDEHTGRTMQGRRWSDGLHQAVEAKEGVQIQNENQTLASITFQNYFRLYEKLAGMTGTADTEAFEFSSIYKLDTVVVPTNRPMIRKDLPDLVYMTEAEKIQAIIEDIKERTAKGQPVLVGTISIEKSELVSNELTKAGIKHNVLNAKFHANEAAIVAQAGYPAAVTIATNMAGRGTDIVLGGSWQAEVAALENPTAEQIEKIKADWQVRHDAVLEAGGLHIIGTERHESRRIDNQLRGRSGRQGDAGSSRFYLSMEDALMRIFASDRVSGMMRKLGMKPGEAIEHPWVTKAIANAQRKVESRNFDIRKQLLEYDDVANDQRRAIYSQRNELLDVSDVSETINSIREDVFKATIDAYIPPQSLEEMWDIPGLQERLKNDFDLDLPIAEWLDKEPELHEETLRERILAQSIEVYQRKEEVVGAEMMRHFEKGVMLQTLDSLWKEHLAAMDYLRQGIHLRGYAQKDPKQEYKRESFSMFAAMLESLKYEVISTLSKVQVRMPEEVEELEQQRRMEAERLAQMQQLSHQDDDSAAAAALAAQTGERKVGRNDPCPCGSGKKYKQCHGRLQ
# Chain of Sialic acid-binding Ig-like lectin 9 (Homo sapiens) (Q9Y336 whole entry): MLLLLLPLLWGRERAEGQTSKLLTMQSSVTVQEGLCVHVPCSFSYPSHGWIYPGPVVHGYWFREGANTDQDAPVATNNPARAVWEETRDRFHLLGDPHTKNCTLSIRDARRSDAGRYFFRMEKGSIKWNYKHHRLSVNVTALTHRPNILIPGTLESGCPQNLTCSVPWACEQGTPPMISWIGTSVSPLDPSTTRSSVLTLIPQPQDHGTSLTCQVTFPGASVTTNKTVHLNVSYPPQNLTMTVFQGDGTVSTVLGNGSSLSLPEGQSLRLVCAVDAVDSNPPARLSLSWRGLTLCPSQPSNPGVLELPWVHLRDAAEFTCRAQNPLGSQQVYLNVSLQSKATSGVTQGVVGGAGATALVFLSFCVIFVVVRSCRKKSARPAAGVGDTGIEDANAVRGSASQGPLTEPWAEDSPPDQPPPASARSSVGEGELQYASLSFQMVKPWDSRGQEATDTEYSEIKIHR
SMILES,Percent Effect [1] [%],Percent Effect [2] [%],Percent Effect [3] [%],Percent Effect [4] [%],Percent Effect (Trypanosoma cruzi) [%],Percent Effect [5] [%],Percent Effect [6] [%],Percent Effect (Homo sapiens) [%],Percent Effect [7] [%],Percent Effect [8] [%],Percent Effect [9] [%]
COc1ccc(CS(=O)(=O)CC(=O)NCC2CC2)cc1F,-1.25,10.5,6.04,-2.71,1.66,5.92,15.6,8.09,6.38,18.2,-4.08
CN1CCOC(CNCc2cccc(OCc3ccccn3)c2)C1 (stereo not drawn),-5.11,5.06,-8.27,12.2,3.87,-1.9,-4.18,-5.19,7.39,11.4,-2.11
CCc1n[nH]c(C2CN(C(=O)c3csnn3)CCO2)n1 (stereo not drawn),-7.28,10.4,0.934,4.09,7.15,-5.26,6.06,3.52,2.86,11.8,-11.6
CCn1nc2c(cc1=O)CN(Cc1nc3ccccc3c(=O)[nH]1)CC2,-5.88,5.48,-24.8,-1.63,-1.57,-1.36,18.3,10.3,6.45,10,-4.67
Cc1noc(CCCC(=O)NC(C)c2ccccn2)n1 (stereo not drawn),-1.78,18.4,-1.11,2.7,3.01,2.68,6.52,3.32,10.3,21.9,-13.2
Cc1cc(NC(=O)CN(C)C2CCCN(c3cccnn3)C2)n(C)n1 (stereo not drawn),-4.44,7.89,-28.4,2.85,12.2,-1.8,10.6,-5.3,4.43,13.6,6.51
CN(CCCc1cnn(C)c1)C(=O)C1COc2ccccc2C1 (stereo not drawn),0.742,8.22,1.84,-1.88,-1.37,2.27,20.6,9.33,2.15,17.5,-14.2
CCOCc1ncn2c1CN(C(=O)Nc1cccc(C)c1)CC2,-0.857,-173,3.58,1.03,-2.54,0.417,9.21,2.31,12.9,13.4,1.64

# Reference: ChEMBL document CHEMBL3988442, “University of Dundee, Small-Polar-MMV Screening Library” (2021)
